From PubChem BioAssay (EPA / NIEHS)
Calls of active or inactive are those of the source. Rule for the calls: active = hit-call score of the fitted dose curve at least 0.9, where 1 is the maximum; inactive = score below 0.9.

What was measured:
Settings in all cases: mRNA level, 48 h; actives raise or lower the signal
[1] = read-out: 3-Hydroxy-3-Methylglutaryl-CoA Synthase 2 (HMGCS2), HMGCS2 (gene 3158); assay: LTEA_HepaRG_HMGCS2: Life Technologies and Expression Analysis (LTEA) Assay for 3-Hydroxy-3-Methylglutaryl-CoA Synthase 2 (HMGCS2) using HepaRG (AID 2283504)
Method in brief: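 qRT-PCR read-out of HMGCS2 transcript, normalised to three housekeeping genes, in HepaRG cells after 48 h chemical exposure. Eight-point curves from 100 uM, half-log dilutions, 0.5% DMSO vehicle; gain or loss fitted relative to DMSO baseline.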

HGF (gene 3082) = assay: LTEA_HepaRG_HGF: Life Technologies and Expression Analysis (LTEA) Assay for Hepatocyte Growth Facto (HGF) using HepaRG (AID 2283505)
Method in brief: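 HepaRG, 48 h dosing, 8-pt half-log series from 100 uM in 0.5% DMSO, duplicates. Readout: TaqMan qRT-PCR of HGF mRNA, housekeeping-normalized; bidirectional curve fit vs DMSO baseline.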

[2] = read-out: Insulin Like Growth Factor 1 (IGF1), IGF1 (gene 3479); assay: LTEA_HepaRG_IGF1: Life Technologies and Expression Analysis (LTEA) Assay for Insulin Like Growth Factor 1 (IGF1) using HepaRG (AID 2283506)
Method in brief: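 Cells are thawed, plated and cultured 48 h, then exposed in duplicate to chemical (highest 100 uM, half-log steps, 0.5% DMSO) for another 48 h. Total RNA is analysed by Fluidigm qRT-PCR for IGF1 expression relative to vehicle.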

[3] = read-out: Intercellular Adhesion Molecule 1 (ICAM1), ICAM1 (gene 3383); assay: LTEA_HepaRG_ICAM1: Life Technologies and Expression Analysis (LTEA) Assay for Intercellular Adhesion Molecule 1 (ICAM1) using HepaRG (AID 2283507)
Method in brief: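 HepaRG, 48 h exposure, 8-pt half-log series from 100 uM, 0.5% DMSO vehicle, duplicates. Readout: TaqMan qRT-PCR mRNA, housekeeping-normalized (ACTB/GAPDH/POLR2A). Bidirectional curve fit vs DMSO baseline.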

[4] = read-out: Insulin-like growth factor-binding protein 1 (IGFBP1), IGFBP1 (gene 3484); assay: LTEA_HepaRG_IGFBP1: Life Technologies and Expression Analysis (LTEA) Assay for Insulin-like growth factor-binding protein 1 (IGFBP1) using HepaRG (AID 2283508)
Method in brief: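 qRT-PCR mRNA read-out (TaqMan, Fluidigm array), normalised to three housekeeping genes; HepaRG cells, 48 h exposure, 8-pt half-log series from 100 uM, 0.5% DMSO vehicle; bidirectional curve fit vs DMSO baseline.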

[5] = read-out: Interleukin 6 (IL6), IL6 (gene 3569); assay: LTEA_HepaRG_IL6: Life Technologies and Expression Analysis (LTEA) Assay for Interleukin 6 (IL6) using HepaRG (AID 2283509)
Method in brief: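 Changes in IL6 mRNA, up or down relative to 0.5% DMSO controls, were derived from concentration-response curves in human HepaRG cells treated for 48 h at up to 100 uM, with ACTB, GAPDH and POLR2A as normalizers.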

[6] = read-out: Interleukin 6 Receptor (IL6R), IL6R (gene 3570); assay: LTEA_HepaRG_IL6R: Life Technologies and Expression Analysis (LTEA) Assay for Interleukin 6 Receptor (IL6R) using HepaRG (AID 2283510)
Method in brief: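 Cells were thawed, plated and cultured 48 h, then medium was changed to serum-free induction medium. Chemicals were added in duplicate (100 uM top, half-log steps, 0.5% DMSO) for 48 h. Lysates were analyzed by qRT-PCR for IL6R expression.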

[7] = read-out: Potassium channel subfamily K member 1 (KCNK1), KCNK1 (gene 3775); assay: LTEA_HepaRG_KCNK1: Life Technologies and Expression Analysis (LTEA) Assay for Potassium channel subfamily K member 1 (KCNK1) using HepaRG (AID 2283511)
Method in brief: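 Human HepaRG cultures receive test chemicals for 48 h in 0.5% DMSO, top concentration 100 uM with half-log dilutions. Induction or suppression of KCNK1 mRNA relative to DMSO is derived by bidirectional fitting of qRT-PCR data.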

[8] = read-out: Keratin 19 (KRT19), KRT19 (gene 3880); assay: LTEA_HepaRG_KRT19: Life Technologies and Expression Analysis (LTEA) Assay for Keratin 19 (KRT19) using HepaRG (AID 2283512)
Method in brief: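 HepaRG, 48 h chemical exposure, 8-pt half-log CRC from 100 uM, 0.5% DMSO vehicle, duplicates. Readout: TaqMan qRT-PCR of KRT19 mRNA, housekeeping-normalized (ACTB/GAPDH/POLR2A). Bidirectional fit vs DMSO baseline.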

[9] = read-out: JUN Transcription Factor, JUN (gene 3725); assay: LTEA_HepaRG_JUN: Life Technologies and Expression Analysis (LTEA) Assay for JUN Transcription Factor using HepaRG (AID 2283513)
Method in brief: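 Read-out is JUN transcript level by TaqMan qRT-PCR, normalized to ACTB, GAPDH and POLR2A, after 48 h chemical treatment of HepaRG cells. Concentration-response spanned eight half-log points up to 100 uM in 0.5% DMSO.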

Measured: AC50

C=C(C)[C@H]1Cc2c(ccc3c2O[C@@H]2COc4cc(OC)c(OC)cc4[C@@H]2C3=O)O1
inactive: [6]
active: [1] 1.7 µM | HGF (gene 3082) 22.8 µM | [2] 1.03 µM | [3] 2.14 µM | [4] 2.9 µM | [5] 1.44 µM | [7] 16.6 µM | [8] 0.654 µM

CCOC(=O)CC(SP(=O)(OC)OC)C(=O)OCC (configuration not stated)
not listed: [6]
inactive: all other assays above

CCOP(=S)(OCC)Oc1cc(C)nc(C(C)C)n1
active: [2] 27.3 µM | [4] 19 µM
not listed: [6]
inactive: all other assays above

CC1(C(=O)Nc2ccc(O)c(Cl)c2Cl)CCCCC1
not listed: [6] | [9]
inactive: all other assays above

O=C(O)c1cc(Oc2ccc(C(F)(F)F)cc2Cl)ccc1[N+](=O)[O-]
active: [1] 50 µM
not listed: [2] | [6] | [9]
inactive: all other assays above

CCOP(=S)(OCC)Oc1ccc2c(C)c(Cl)c(=O)oc2c1
active: [1] 51.8 µM | [2] 33.8 µM | [4] 21.5 µM | [8] 29.4 µM
inactive: HGF (gene 3082) | [3] | [5] | [7]

COP(=O)(NC(C)=O)SC (configuration not stated)
not listed: [6] | [9]
inactive: all other assays above

CC(C)N(C(=O)SCC(Cl)=C(Cl)Cl)C(C)C
not listed: [6]
inactive: all other assays above

CCOP(=O)(OCC)Oc1cc(C)nc(C(C)C)n1
not listed: [6]
inactive: all other assays above

O=c1ccc(=O)[nH][nH]1
not listed: [6]
inactive: all other assays above

CON=C(C(=O)OC)c1ccccc1CON=C(C)c1cccc(C(F)(F)F)c1
active: [2] 50 µM
not listed: [6]
inactive: all other assays above

CNC(=O)ON=C(SC)C(=O)N(C)C
not listed: [6] | [9]
inactive: all other assays above

CNc1cnn(-c2cccc(C(F)(F)F)c2)c(=O)c1Cl
inactive: HGF (gene 3082) | [3] | [7] | [9]
active: [1] 9.92 µM | [2] 36.9 µM | [4] 17.4 µM | [5] 50 µM | [8] 14.5 µM

Nc1nc(N)nc(NC2CC2)n1
not listed: [6] | [9]
inactive: all other assays above

CCc1cccc(CC)c1N(COC)C(=O)CCl
active: [4] 32.1 µM
not listed: [6] | [9]
inactive: all other assays above

COP(=O)(OC)C(O)C(Cl)(Cl)Cl (configuration not stated)
not listed: [6] | [9]
inactive: all other assays above

Cc1cc(C2CC2)nc(Nc2ccccc2)n1
active: [8] 22.9 µM
not listed: [6]
inactive: all other assays above

CCOP(=S)(OCC)SCCSCC
not listed: [2] | [6]
inactive: all other assays above
